Test results from PubChem BioAssay (Tox21).
Values joined by “and” are separate entries in the source; they are usually repeats but may differ in a detail not shown here. Identical values can stand only once. Results filed as inconclusive are left out. Where a call stands in place of a potency, no number is given. More than one record can exist for a structure, and the calls need not agree. Active and inactive are the calls of the source. Unless noted, calls follow the shape of the full dose curve.

Assays:
[1] = Nuclear factor erythroid 2-related factor 2/antioxidant responsive element (Nrf2/ARE) small molecule agonists: qHTS cell viability counter screen in human keratinocytes (AID 1919968; active = well fitted cell-killing curve with a large enough effect in the repeat runs; also: nearly all actives have a fitted effect of over 55% in size)
Method in brief: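 Cytotoxicity was multiplexed with the Nrf2/ARE luciferase assay in the same wells. Stably transfected HaCaT keratinocytes were treated with test compounds for 23 h at 37 C. Cell viability was then measured by CellTiter-Fluor fluorescence.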

[2] = Nuclear factor erythroid 2-related factor 2/antioxidant responsive element (Nrf2/ARE) small molecule agonists: luciferase reporter gene qHTS assay in human keratinocytes (AID 1919969); also: nearly all actives have a fitted effect of over 35% in size; also: potency is read from the fitted curve at half-maximal effect
[3] = target: Gonadotropin-releasing hormone receptor (Homo sapiens) (UniProt P30968); assay: Human gonadotropin-releasing hormone receptor (GnRHR) small molecule agonists, calcium flux assay in GnRHR-HEK293 cells (AID 1920063); also: nearly all actives have a fitted effect of over 35% in size; also: potency is read from the fitted curve at half-maximal effect
Method in brief: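 Agonist activity was measured as intracellular calcium flux in HEK293 cells engineered to stably express human GnRHR. After dye loading for 1 hour at 37 C, compounds in DMSO were added and fluorescence was followed for 3 minutes.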

[4] = G protein-coupled receptor (GPCR) small molecule agonists, calcium flux assay: HEK293 wild type cell line counter screen (AID 1920065); also: potency is read from the fitted curve at half-maximal effect
Method in brief: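 Seed cells, incubate 18 h (37 C, 5% CO2); add calcium dye, 1 h at 37 C; pin-transfer compounds, ATP control or DMSO; read fluorescence 480/540 nm each second for 3 min.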

[5] = p53 small molecule agonists, cell-based qHTS assay with human liver microsomes (AID 1963577);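 also: p53 response element beta-lactamase reporter cells with liver microsomes plus NADPH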
Method in brief: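 Steps: plate p53RE-bla cells, incubate 5 h at 37 C; add compound in DMSO; add microsomes (0.5 mg/mL final) and NADPH (0.5 mg/mL final); incubate 16 h at 37 C; add LiveBLAzer, 2 h RT; read fluorescence.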

[6] = p53 small molecule agonists, cell-based qHTS assay with rat liver microsomes (AID 1963578)
Method in brief: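 Metabolic activation is supplied by rat liver microsomes with NADPH (each 0.5 mg/mL final). p53RE-bla cells incubate with compound 16 h at 37 C; reporter activity is measured by LiveBLAzer fluorescence.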

[7] = p53 small molecule agonists, cell-based qHTS assay with human liver microsomes: qHTS cell viability counter screen (AID 1963579); also: nearly all actives have a fitted effect of over 45% in size; also: potency is read from the fitted curve at half-maximal effect
Method in brief: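 After the 460/530 nm beta-lactamase read, CellTiter-Glo was added to the same wells and luminescence measured after 30 min at room temperature, giving viability of p53RE-bla cells treated 16 h with compounds plus microsomes and NADPH.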

[8] = p53 small molecule agonists, cell-based qHTS assay with rat liver microsomes: qHTS cell viability counter screen (AID 1963580); also: nearly all actives have a fitted effect of over 45% in size; also: potency is read from the fitted curve at half-maximal effect
Method in brief: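 Luminescent ATP readout (CellTiter-Glo, 30 min at room temperature) reports viability of p53RE-bla HCT-116 cells after 16 h at 37 C with test compounds under metabolic activation by rat liver microsomes and NADPH at 0.5 mg/mL final each.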

[9] = p53 small molecule agonists, cell-based qHTS assay: qHTS cell viability counter screen (AID 1963581); also: nearly all actives have a fitted effect of over 45% in size; also: potency is read from the fitted curve at half-maximal effect
Method in brief: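 Viability was counter-screened in parallel with the p53 agonist reporter by measuring intracellular ATP luminescence in the same HCT-116 p53RE-bla wells after 16 h compound treatment at 37 C.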

[10] = p53 small molecule agonists, cell-based qHTS assay (AID 1963582; active = well fitted activation curve with a large enough effect in the signal ratio in the repeat runs, not every such curve was filed as active; the % refers to the signal ratio)
Method in brief: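 Cells carrying a p53-responsive bla reporter are treated with test compounds for 16 h at 37 C; beta-lactamase activity is then detected with LiveBLAzer B/G FRET substrate after 2 h at room temperature.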

[11] = cAMP Responsive Elements (CRE) small molecule agonists, cell-based qHTS assay (AID 1963590)
Method in brief: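 Cells carrying a CRE-driven beta-lactamase reporter (HEK 293T) are seeded, incubated overnight (18 h), and treated with test compounds for 3 h at 37 C; reporter activity is then detected with a FRET substrate after 2 h at room temperature.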

[12] = cAMP Responsive Elements (CRE) small molecule antagonists, cell-based qHTS assay (AID 1963591; active = well fitted inhibition curve with a large enough effect in the signal ratio in the repeat runs, not every such curve was filed as active; the % refers to the signal ratio)
Method in brief: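 Cells (CRE-bla HEK 293T, DMEM with 10% dialyzed FBS and 25 mM HEPES) are seeded and incubated 18 h. Compounds are added with NKH477 agonist at 0.25 uM final for 3 h, then FRET substrate for 2 h.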

[13] = target: Beta-2 adrenergic receptor (Homo sapiens) (UniProt P07550); assay: Adrenergic beta2 receptor (ADRB2) small molecule antagonists, cell-based qHTS assay (AID 1963592); also: series mostly up to about 92 µM; nearly all actives have a fitted effect of over 50% in size
Method in brief: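 Assay format: CHO-ADRB2 cells, 18-20hr seeding at 37C/5% CO2, then compound plus 1nM isoproterenol agonist mix for 0.5hr RT. Homogeneous time-resolved fluorescence cAMP detection after 1hr, expressed as 665/615 nm ratio.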

[14] = target: D(2) dopamine receptor (Homo sapiens) (UniProt P14416); assay: Dopamine D2 receptor (DRD2) small molecule agonists, cell-based qHTS assay (AID 1963594); also: nearly all actives have a fitted effect of over 35% in size
Method in brief: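 HEK293 cells stably expressing DRD2 were cultured 24 h at 37 C, then given Ro20-1724 (0.1 mM final) and compounds for 10 min at room temperature. NKH477 (200nM) was then added for 30 min. cAMP was read by HTRF.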

[15] = target: D(2) dopamine receptor (Homo sapiens) (UniProt P14416); assay: Dopamine D2 receptor (DRD2) small molecule antagonists, cell-based qHTS assay (AID 1963595; active = well fitted inhibition curve with a large enough effect in the signal ratio in the repeat runs, with a control signal flat; the % refers to the signal ratio; also: potency is read from the fitted curve at half-maximal effect)
Method in brief: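 HEK293 cells stably expressing DRD2 were preincubated with 0.1 mM Ro20-1724, then with compound for 10 min at room temperature. Cells were stimulated with 200 nM NKH477 plus 12 nM quinpirole for 30 min, and cAMP was read by HTRF.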

[16] = target: 5-hydroxytryptamine receptor 2A (Homo sapiens) (UniProt P28223); assay: 5-hydroxytryptamine receptor 2A (HTR2A) small molecule antagonists, cell-based qHTS assay (AID 1963586); also: nearly all actives have a fitted effect of over 45% in size
Method in brief: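 CHO cells stably expressing human HTR2A were plated for 18 h at 37 C, then loaded with calcium dye for 1 h. Compounds were preincubated 5 min at room temperature before DOI (4 nM solution) was added. Kinetic fluorescence was read for 3 min.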

[17] = target: 5-hydroxytryptamine receptor 2A (Homo sapiens) (UniProt P28223); assay: 5-hydroxytryptamine receptor 2A (HTR2A) small molecule agonists, cell-based qHTS assay (AID 1963587); also: nearly all actives have a fitted effect of over 30% in size; also: potency is read from the fitted curve at half-maximal effect
Method in brief: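 HTR2A-CHO cells, plated 18 h at 37 C/5% CO2, dye-loaded 1 h at 37 C; compounds in DMSO added by pin tool (agonist mode). Intracellular calcium flux read as kinetic fluorescence on FDSS over 2 min at 1 s intervals.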

[18] = target: Muscarinic acetylcholine receptor M1 (Homo sapiens) (UniProt P11229); assay: Cholinergic receptor muscarinic 1 (CHRM1) small molecule antagonists, cell-based qHTS assay (AID 1963588); also: nearly all actives have a fitted effect of over 40% in size
Method in brief: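 Compounds were tested at 15 concentrations in three independent runs. Dye-loaded CHRM1-CHO cells were exposed 5 min at room temperature before stimulation by acetylcholine added at 50nM. Intracellular calcium was read kinetically on FDSS for 3 min.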

[19] = target: Muscarinic acetylcholine receptor M1 (Homo sapiens) (UniProt P11229); assay: Cholinergic receptor muscarinic 1 (CHRM1) small molecule agonists, cell-based qHTS assay (AID 1963589); also: nearly all actives have a fitted effect of over 35% in size; also: potency is read from the fitted curve at half-maximal effect
Method in brief: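 Cells were plated and incubated 18 h at 37 C/5% CO2, loaded with calcium dye for 1 h at 37 C, then treated with compounds in DMSO. Fluorescence was recorded kinetically at 1 sec intervals.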

[20] = target: Beta-2 adrenergic receptor (Homo sapiens) (UniProt P07550); assay: Adrenergic beta2 receptor (ADRB2) small molecule agonists, cell-based qHTS assay (AID 1963593);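 also: CHO cells stably overexpressing human ADRB2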
Method in brief: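 CHO cells stably over-expressing ADRB2 were plated overnight at 37C, then dosed with compounds plus a stimulation mix containing 100uM IBMX and 25uM Ro-20-1724 for 0.5hr at room temperature. cAMP was measured by HTRF competition, 1hr.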

Sequence of Muscarinic acetylcholine receptor M1 (Homo sapiens) (P11229 whole entry, looked up): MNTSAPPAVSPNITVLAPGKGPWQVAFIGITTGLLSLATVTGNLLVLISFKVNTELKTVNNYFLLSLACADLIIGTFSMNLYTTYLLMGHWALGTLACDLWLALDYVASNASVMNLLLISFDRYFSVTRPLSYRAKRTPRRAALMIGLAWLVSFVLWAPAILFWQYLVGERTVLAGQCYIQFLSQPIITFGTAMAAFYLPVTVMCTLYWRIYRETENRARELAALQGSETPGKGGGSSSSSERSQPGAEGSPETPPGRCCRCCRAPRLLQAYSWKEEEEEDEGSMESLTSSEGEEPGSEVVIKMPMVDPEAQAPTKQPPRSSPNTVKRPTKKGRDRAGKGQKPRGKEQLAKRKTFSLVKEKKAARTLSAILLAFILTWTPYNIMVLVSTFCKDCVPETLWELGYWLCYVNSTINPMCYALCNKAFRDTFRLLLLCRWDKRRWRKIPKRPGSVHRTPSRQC
Sequence of D(2) dopamine receptor (Homo sapiens) (P14416 whole entry, looked up): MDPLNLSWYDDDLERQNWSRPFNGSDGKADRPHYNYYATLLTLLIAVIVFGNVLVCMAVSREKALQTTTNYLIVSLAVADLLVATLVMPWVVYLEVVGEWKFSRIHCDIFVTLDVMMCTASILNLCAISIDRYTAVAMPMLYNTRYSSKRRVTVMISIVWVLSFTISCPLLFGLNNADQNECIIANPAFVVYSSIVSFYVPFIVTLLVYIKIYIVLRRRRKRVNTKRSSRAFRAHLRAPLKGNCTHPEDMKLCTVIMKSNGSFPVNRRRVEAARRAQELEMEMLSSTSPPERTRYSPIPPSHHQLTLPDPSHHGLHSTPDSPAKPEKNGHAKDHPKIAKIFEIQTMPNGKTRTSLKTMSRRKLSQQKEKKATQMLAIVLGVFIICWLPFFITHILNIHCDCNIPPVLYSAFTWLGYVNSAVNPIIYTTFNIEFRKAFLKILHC
Sequence of 5-hydroxytryptamine receptor 2A (Homo sapiens) (P28223 whole entry, looked up): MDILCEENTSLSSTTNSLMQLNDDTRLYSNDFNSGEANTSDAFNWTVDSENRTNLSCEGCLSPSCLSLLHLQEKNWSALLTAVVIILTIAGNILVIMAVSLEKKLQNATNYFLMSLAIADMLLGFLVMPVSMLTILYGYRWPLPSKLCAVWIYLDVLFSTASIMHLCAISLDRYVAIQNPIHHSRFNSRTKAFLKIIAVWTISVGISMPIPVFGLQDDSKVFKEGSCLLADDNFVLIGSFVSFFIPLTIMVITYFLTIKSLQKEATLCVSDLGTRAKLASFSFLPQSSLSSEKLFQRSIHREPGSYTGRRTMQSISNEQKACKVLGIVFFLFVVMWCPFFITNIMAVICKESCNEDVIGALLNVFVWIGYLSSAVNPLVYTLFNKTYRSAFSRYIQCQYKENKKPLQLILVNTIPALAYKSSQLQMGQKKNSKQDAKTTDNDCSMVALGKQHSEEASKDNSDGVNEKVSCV
Sequence of Beta-2 adrenergic receptor (Homo sapiens) (P07550 whole entry, looked up): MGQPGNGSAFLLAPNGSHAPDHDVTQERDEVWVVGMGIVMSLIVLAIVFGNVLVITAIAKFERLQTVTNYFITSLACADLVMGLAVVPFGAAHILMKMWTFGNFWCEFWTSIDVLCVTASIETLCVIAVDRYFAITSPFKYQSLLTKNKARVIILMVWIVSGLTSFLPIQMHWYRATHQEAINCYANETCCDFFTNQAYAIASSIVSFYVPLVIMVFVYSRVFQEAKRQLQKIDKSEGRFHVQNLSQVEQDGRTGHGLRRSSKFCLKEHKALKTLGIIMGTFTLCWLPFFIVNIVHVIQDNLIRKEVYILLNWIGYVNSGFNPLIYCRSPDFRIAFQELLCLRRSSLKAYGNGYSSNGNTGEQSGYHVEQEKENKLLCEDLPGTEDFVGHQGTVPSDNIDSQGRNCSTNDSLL
Sequence of Gonadotropin-releasing hormone receptor (Homo sapiens) (P30968 whole entry, looked up): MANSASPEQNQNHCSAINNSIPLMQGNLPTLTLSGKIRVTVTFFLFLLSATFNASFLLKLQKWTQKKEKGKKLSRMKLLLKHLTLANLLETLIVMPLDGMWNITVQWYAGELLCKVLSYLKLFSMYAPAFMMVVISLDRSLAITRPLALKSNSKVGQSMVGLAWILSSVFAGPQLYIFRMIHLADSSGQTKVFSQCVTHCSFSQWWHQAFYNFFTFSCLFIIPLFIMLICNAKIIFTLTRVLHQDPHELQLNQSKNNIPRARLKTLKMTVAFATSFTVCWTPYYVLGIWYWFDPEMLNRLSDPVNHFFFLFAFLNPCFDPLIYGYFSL

SMILES | Potency [1] | Potency [2] | Potency [3] | Potency [4] | Potency [5] | Potency [6] | Potency [7] | Potency [8] | Potency [9] | Potency [10] | Potency [11] | Potency [12] | Potency [13] | Potency [14] | Potency [15] | Potency [16] | Potency [17] | Potency [18] | Potency [19] | Potency [20]
CCN(CC)CCOC(=O)c1ccc(N)cc1 | inactive | inactive | inactive | inactive | inactive | inactive | inactive | inactive | inactive | inactive | inactive | inactive | inactive | inactive | inactive | – | – | – | – | –
Brc1cc(Oc2cc(Br)c(Br)c(Br)c2Br)c(Br)c(Br)c1Br | inactive | 68.9 µM (active) and inactive | inactive | inactive | inactive | inactive | 20.5 µM (active) and inactive | inactive | inactive | – | inactive | inactive | inactive | inactive | inactive | inactive | inactive | inactive | inactive | inactive
CCN=c1cc2oc3cc(NCC)c(C)cc3c(-c3ccccc3C(=O)OCC)c-2cc1C | inactive | inactive and 27.3 µM (active) | 12.3 µM (active) and 7.76 µM (active) | 38.8 µM (active) and 30.9 µM (active) | inactive | inactive | 40.6 µM (active) and 40.8 µM (active) | 20.4 µM (active) and 40.8 µM (active) | 45.6 µM (active) | – | – | – | – | – | 34.4 µM (active) | inactive | 5.47 µM (active) and 19.5 µM (active) | inactive | 19.4 µM (active) and 19.5 µM (active) | –
O=C(O)c1ccc(C(=O)O)cc1 | inactive | inactive | inactive | inactive | inactive | inactive | – | inactive | inactive | inactive | inactive | inactive | inactive | inactive | – | inactive | inactive | inactive | – | inactive
O=C(O)CC(C(=O)O)C(CC(=O)O)C(=O)O (stereo unspecified) | inactive | inactive | inactive | inactive | inactive | inactive | inactive | inactive | inactive | – | inactive | inactive | inactive | inactive | inactive | inactive | inactive | inactive | inactive | –
Cc1ncc([N+](=O)[O-])n1C | inactive | inactive | inactive | inactive | inactive | inactive | – | inactive | inactive | inactive | inactive | inactive | inactive | inactive | inactive | inactive | inactive | inactive | inactive | inactive
O=S(=O)(O)c1ccc(O)cc1 | inactive | inactive | inactive | inactive | inactive | inactive | inactive | inactive | inactive | inactive | inactive | inactive | inactive | inactive | inactive | inactive | inactive | inactive | inactive | –
